Results as given in PubChem BioAssay (Tox21).
Inconclusive results are not listed. The source made the active and inactive calls. Calls come from the whole dose curve; as a rule, active = well fitted curve in the direction sought with a large enough effect in the repeat runs; inconclusive = weak or mixed curves; inactive = no such curve, though single readings can be large; an effect the other way counts as inactive or inconclusive.

Columns and labels:
[1] = qHTS RealTime-Glo MT Cell Viability Assay in HEK293 cells - 16 hour (AID 1224872); settings: RealTime-Glo luminescence; series mostly up to 76.8 µM; note: nearly all actives have a fitted effect of over 50% in size; note: potency is the fitted concentration of half-maximal effect
How it was run: (§1)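 Tox21 10K qHTS, HEK293, 600 cells/well, RealTime-Glo reagent co-dispensed with cells; 5 h preincubation, compound by pintool, 37 C, luminescence at 0–40 h.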

[2] = qHTS RealTime-Glo MT Cell Viability Assay in HepG2 cells - 8 hour (AID 1224873); settings: RealTime-Glo luminescence; series mostly up to 76.8 µM; note: nearly all actives have a fitted effect of over 55% in size
How it was run: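 HepG2 cells (600/well) mixed with RealTime-Glo MT reagent, settled 5 h at 37 C/5% CO2 before compound addition. Nonlytic NanoLuc luminescence from viable-cell prosubstrate reduction read repeatedly during 40 h treatment at 37 C.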

[3] = A CellTox Green Cytotoxicity Assay to monitor cytotoxicity in HEK293 cells - 24 hour (AID 1224875); settings: CellTox Green fluorescence; series mostly up to 76.8 µM; note: nearly all actives have a fitted effect of over 45% in size
How it was run: (§2)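 Real-time, in one plate: 600 HEK293 cells/well with dead-cell DNA dye, pinned compound after 5 h, 37 C incubation over 40 h; viable cells give no appreciable fluorescence.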

[4] = A CellTox Green Cytotoxicity Assay to monitor cytotoxicity in HepG2 cells - 16 hour (AID 1224876); settings: CellTox Green fluorescence; series mostly up to 76.8 µM; note: nearly all actives have a fitted effect of over 45% in size
How it was run: (§3)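 Cytotoxicity was tracked as dead-cell DNA fluorescence in HepG2 cells treated with test compounds at 37 C; each time-point value comes from one kinetic series spanning 0, 8, 16, 24, 32 and 40 h.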

[5] = qHTS RealTime-Glo MT Cell Viability Assay in HepG2 cells - 32 hour (AID 1224877); settings: RealTime-Glo luminescence; series mostly up to 76.8 µM; note: nearly all actives have a fitted effect of over 55% in size
How it was run: (§4)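 Cells + NanoLuc/prosubstrate dispensed (600 cells/well) → 5 h at 37 C/5% CO2 → compounds in DMSO transferred → 40 h incubation at 37 C, luminescence read at 0, 8, 16, 24, 32, 40 h.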

[6] = A CellTox Green Cytotoxicity Assay to monitor cytotoxicity in HepG2 cells - 24 hour (AID 1224878); settings: CellTox Green fluorescence; series mostly up to 76.8 µM; note: nearly all actives have a fitted effect of over 45% in size; note: potency is the fitted concentration of half-maximal effect
How it was run: as §3

[7] = A CellTox Green Cytotoxicity Assay to monitor cytotoxicity in HepG2 cells - 40 hour (AID 1224879); settings: CellTox Green fluorescence; series mostly up to 76.8 µM; note: nearly all actives have a fitted effect of over 40% in size; note: potency is the fitted concentration of half-maximal effect
How it was run: as §3

[8] = A CellTox Green Cytotoxicity Assay to monitor cytotoxicity in HEK293 cells - 32 hour (AID 1224881); settings: CellTox Green fluorescence; series mostly up to 76.8 µM; note: nearly all actives have a fitted effect of over 40% in size
How it was run: as §2

[9] = A CellTox Green Cytotoxicity Assay to monitor cytotoxicity in HepG2 cells - 0 hour (AID 1224882); settings: CellTox Green fluorescence; series mostly up to 76.8 µM; note: nearly all actives have a fitted effect of over 35% in size
How it was run: as §3

[10] = A CellTox Green Cytotoxicity Assay to monitor cytotoxicity in HepG2 cells - 32 hour (AID 1224883); settings: CellTox Green fluorescence; series mostly up to 76.8 µM; note: nearly all actives have a fitted effect of over 50% in size; note: potency is the fitted concentration of half-maximal effect
How it was run: as §3

[11] = A CellTox Green Cytotoxicity Assay to monitor cytotoxicity in HEK293 cells - 8 hour (AID 1224884); settings: CellTox Green fluorescence; series mostly up to 76.8 µM; note: nearly all actives have a fitted effect of over 35% in size
How it was run: as §2

[12] = qHTS RealTime-Glo MT Cell Viability Assay in HepG2 cells - 16 hour (AID 1224885); settings: RealTime-Glo luminescence; series mostly up to 76.8 µM; note: nearly all actives have a fitted effect of over 50% in size
How it was run: as §4

[13] = qHTS RealTime-Glo MT Cell Viability Assay in HEK293 cells - 24 hour (AID 1224886); settings: RealTime-Glo luminescence; series mostly up to 76.8 µM; note: nearly all actives have a fitted effect of over 50% in size; note: potency is the fitted concentration of half-maximal effect
How it was run: as §1

[14] = qHTS RealTime-Glo MT Cell Viability Assay in HEK293 cells - 8 hour (AID 1224887); settings: RealTime-Glo luminescence; series mostly up to 76.8 µM; note: nearly all actives have a fitted effect of over 50% in size; note: potency is the fitted concentration of half-maximal effect
How it was run: (§5)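 Kinetic, non-lysing viability readout. Seed HEK293 (600/well) with reagent, incubate 5 h at 37 C/5% CO2, pin 23 nL compound in DMSO, incubate at 37 C, read luminescence at 0, 8, 16, 24, 32, 40 h.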

[15] = A CellTox Green Cytotoxicity Assay to monitor cytotoxicity in HEK293 cells - 16 hour (AID 1224888); settings: CellTox Green fluorescence; series mostly up to 76.8 µM; note: nearly all actives have a fitted effect of over 35% in size
How it was run: as §2

[16] = qHTS RealTime-Glo MT Cell Viability Assay in HepG2 cells - 0 hour (AID 1224889); settings: RealTime-Glo luminescence; series mostly up to 76.8 µM; note: nearly all actives have a fitted effect of over 50% in size
How it was run: as §4

[17] = A CellTox Green Cytotoxicity Assay to monitor cytotoxicity in HEK293 cells - 40 hour (AID 1224871); settings: CellTox Green fluorescence; series mostly up to 76.8 µM; note: nearly all actives have a fitted effect of over 45% in size
How it was run: as §2

[18] = qHTS RealTime-Glo MT Cell Viability Assay in HEK293 cells - 0 hour (AID 1224880); settings: RealTime-Glo luminescence; series mostly up to 76.8 µM
How it was run: as §5

[19] = qHTS RealTime-Glo MT Cell Viability Assay in HEK293 cells - 40 hour (AID 1224874); settings: RealTime-Glo luminescence; max response: stronger effect = lower value; note: nearly all actives have a fitted effect of over 50% in size; note: potency is the fitted concentration of half-maximal effect
How it was run: as §5
% is set by controls: 0 for no effect and ±100 for the full control effect.

CCCCCCOC(=O)c1ccccc1
inactive: Potency [1] | outcome [2] | Potency [3] | Potency [4] | Potency [5] | Potency [6] | Potency [7] | Potency [8] | Potency [9] | Potency [10] | Potency [11] | outcome [12] | Potency [13] | Potency [14] | Potency [15] | Potency [16]

COc1ccc(C(=O)c2ccc(C)cc2)c(O)c1
inactive: Potency [17] | outcome [2] | Potency [3] | Potency [4] | Potency [5] | Potency [6] | Potency [7] | Potency [18] | Potency [8] | Potency [9] | Potency [10] | outcome [12] | Potency [15] | Potency [16]

C=CCCC
inactive: outcome [2] | max response [19] 18% | Potency [3] | Potency [4] | Potency [5] | Potency [6] | Potency [7] | Potency [18] | Potency [8] | Potency [9] | Potency [10] | Potency [11] | outcome [12] | Potency [13] | Potency [14] | Potency [15] | Potency [16]

O=Cc1ccc(Cl)c([N+](=O)[O-])c1
inactive: Potency [1] | outcome [2] | Potency [3] | Potency [4] | Potency [5] | Potency [6] | Potency [18] | Potency [8] | Potency [9] | Potency [11] | outcome [12] | Potency [14] | Potency [16]

CC(C)(C)c1ccc(CCC=O)cc1
inactive: Potency [17] | Potency [1] | outcome [2] | max response [19] 3.22% | Potency [3] | Potency [4] | Potency [5] | Potency [18] | Potency [8] | Potency [9] | Potency [11] | outcome [12] | Potency [13] | Potency [14] | Potency [15] | Potency [16]

Cc1ccc2c(Cl)cc(Cl)c(O)c2n1
inactive: outcome [2] | max response [19] -5.73% | Potency [3] | Potency [4] | Potency [5] | Potency [6] | Potency [7] | Potency [18] | Potency [8] | Potency [9] | Potency [10] | Potency [11] | outcome [12] | Potency [13] | Potency [14] | Potency [15] | Potency [16]

COC(=O)Cc1cccc2ccccc12
inactive: Potency [17] | Potency [1] | outcome [2] | max response [19] -1.93% | Potency [3] | Potency [4] | Potency [5] | Potency [6] | Potency [7] | Potency [18] | Potency [8] | Potency [9] | Potency [11] | outcome [12] | Potency [13] | Potency [14] | Potency [15] | Potency [16]

O=C(O)COCC(=O)O
inactive: Potency [1] | outcome [2] | max response [19] -0.496% | Potency [3] | Potency [4] | Potency [5] | Potency [6] | Potency [7] | Potency [18] | Potency [8] | Potency [9] | Potency [10] | Potency [11] | outcome [12] | Potency [13] | Potency [14] | Potency [15] | Potency [16]

CCCCCCCCC(=O)OCC(C)OC(=O)CCCCCCCC (centres undefined)
inactive: Potency [17] | Potency [1] | outcome [2] | max response [19] 0.14% | Potency [3] | Potency [4] | Potency [5] | Potency [6] | Potency [7] | Potency [18] | Potency [8] | Potency [9] | Potency [10] | Potency [11] | outcome [12] | Potency [14] | Potency [15] | Potency [16]

Cc1c(N=C=O)cccc1N=C=O
inactive: Potency [17] | Potency [1] | outcome [2] | max response [19] 2.75% | Potency [3] | Potency [4] | Potency [5] | Potency [18] | Potency [8] | Potency [9] | Potency [11] | outcome [12] | Potency [13] | Potency [14] | Potency [16]

C=CC(C)(O)CC/C=C(/C)CCC=C(C)C (centres undefined)
inactive: Potency [17] | Potency [1] | outcome [2] | max response [19] 0.65% | Potency [3] | Potency [4] | Potency [5] | Potency [6] | Potency [7] | Potency [8] | Potency [9] | Potency [11] | outcome [12] | Potency [14] | Potency [16]

CCCCCO
inactive: Potency [17] | outcome [2] | max response [19] 1.46% | Potency [3] | Potency [4] | Potency [5] | Potency [6] | Potency [7] | Potency [18] | Potency [8] | Potency [9] | Potency [10] | Potency [11] | outcome [12] | Potency [13] | Potency [14] | Potency [15] | Potency [16]

CCOc1ccc2c(c1)C(C)CC(C)(C)N2 (centres undefined)
inactive: Potency [1] | outcome [2] | max response [19] -1.9% | Potency [5] | Potency [18] | Potency [9] | Potency [11] | outcome [12] | Potency [13] | Potency [14] | Potency [15] | Potency [16]
active: Potency [6] 49 µM | Potency [7] 43.6 µM | Potency [10] 43.6 µM

CC(=O)Nc1cccc(N)c1
inactive: Potency [17] | Potency [1] | outcome [2] | max response [19] 15% | Potency [3] | Potency [4] | Potency [5] | Potency [6] | Potency [7] | Potency [8] | Potency [9] | Potency [10] | Potency [11] | outcome [12] | Potency [15] | Potency [16]

CC(C)=CCC/C(C)=C/C=N/O
inactive: outcome [2] | max response [19] -25.1% | Potency [4] | Potency [5] | Potency [6] | Potency [7] | Potency [9] | Potency [10] | outcome [12] | Potency [16]

CCCCCCCCCCCCN1CCOCC1
inactive: Potency [17] | Potency [1] | outcome [2] | max response [19] 4.57% | Potency [3] | Potency [4] | Potency [5] | Potency [6] | Potency [7] | Potency [8] | Potency [9] | Potency [10] | outcome [12] | Potency [14] | Potency [16]

CC(C)(Cc1c[nH]c2ccccc12)NCC(O)COc1ccccc1C#N (centres undefined)
inactive: Potency [17] | outcome [2] | Potency [3] | Potency [4] | Potency [5] | Potency [18] | Potency [8] | Potency [9] | Potency [11] | outcome [12] | Potency [15] | Potency [16]
active: Potency [1] 16.9 µM | Potency [19] 19 µM | Potency [13] 9.52 µM | Potency [14] 7.56 µM

CC(=O)c1cccnc1
inactive: Potency [1] | outcome [2] | max response [19] -6.53% | Potency [3] | Potency [4] | Potency [5] | Potency [6] | Potency [7] | Potency [18] | Potency [8] | Potency [9] | Potency [10] | Potency [11] | outcome [12] | Potency [14] | Potency [16]

N#CCCCC(C#N)CCC#N (centres undefined)
inactive: Potency [17] | Potency [1] | outcome [2] | max response [19] 17.1% | Potency [3] | Potency [4] | Potency [5] | Potency [6] | Potency [7] | Potency [18] | Potency [8] | Potency [9] | outcome [12] | Potency [13] | Potency [14] | Potency [16]

CC(C)(O)C(=O)O
inactive: Potency [17] | outcome [2] | max response [19] 6.64% | Potency [3] | Potency [4] | Potency [5] | Potency [6] | Potency [7] | Potency [18] | Potency [8] | Potency [9] | Potency [10] | Potency [11] | outcome [12] | Potency [13] | Potency [14] | Potency [15] | Potency [16]

C/C=C1\[C@H]2C=C(C)C[C@]1(N)c1ccc(=O)[nH]c1C2
inactive: Potency [17] | Potency [1] | outcome [2] | max response [19] -2.81% | Potency [3] | Potency [4] | Potency [5] | Potency [6] | Potency [7] | Potency [18] | Potency [8] | Potency [9] | Potency [10] | Potency [11] | outcome [12] | Potency [13] | Potency [16]
